We go through 21 molecules from PubChem BioAssay.

Values without a mark were called inactive. For part of these data: Entries with a potency or affinity are not part of this list. Activity calls are given as the source filed them. Unless noted, no rule for the calls is given here.

The nature of test [1]: antimalarial activity against Dd2 strain (AID 2302;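 active = growth inhibition above 50% at the single 2 µM test dose, taken to imply half-maximal potency below 2 µM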;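 also: 0% = DMSO untreated growth and 100% = chloroquine plus artemisinin killed control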). The note with it: P. falciparum Dd2 in RBCs, LDH growth readout, 72 h; at 2 µM; stronger effect = higher value.
A short description of test [2]: HepG2 cytotoxicity, primary screen, cytotoxicity control for P. falciparum antimalarial project, cell-based, ATP luminescence (AID 2303;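 active = inhibition above 50%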;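 also: 0% = DMSO wells and 100% = digitonin-killed cells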). The note with it: HepG2 viability, 24-48 h, at 10 µM, stronger effect = higher value.
Test [3] deals with L-lactate dehydrogenase (Plasmodium falciparum (isolate CDC / Honduras)) (UniProt Q27743). Briefly: PfLDH activity inhibition – cell lysate, 3D7 strain, counter-screen for P. falciparum growth inhibition project (AID 2304).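 Also: 0% = vehicle and 100% = reference inhibitor.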 The note with it: P. falciparum 3D7 crude extract, LDH APAD/NBT absorbance; at 2 µM; stronger effect = higher value. Background: The purpose of a counterscreen is to sort out artefacts and off-target activity.

Test [4] can be described thus: inhibition of 3D7 malaria parasite growth – strain 3D7 (AID 2306).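 Also: 0% = DMSO wells and 100% = chloroquine plus artemisinin control wells.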 The note with it: P. falciparum 3D7 erythrocytic growth, LDH absorbance, 72 h; at 2 µM; stronger effect = higher value.
The target in test [5] is Calcium-dependent protein kinase 1 (Plasmodium falciparum (isolate 3D7)) (UniProt P62344). Nature of the test: PfCDPK1 kinase inhibitors, biochemical, TCAMS library (AID 1159585; cut-off not given, nearly all actives have IC50 up to about 0.98 µM;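 also: inhibitors leave more ATP so luminescence rises with inhibition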). The note with it: recombinant PfCDPK1, Kinase-Glo ATP depletion luminescence. For orientation: Kinase-Glo measures the ATP left after a reaction by luminescence.
Test [6] has as its target Plasmodium falciparum protein kinase 6 (PK6, PF3D7_1337100) (UniProt Q8IDW1). Nature of the test: PfPK6 kinase inhibitors, biochemical, TCAMS library (AID 1159586). The note with it: recombinant PfPK6, Kinase-Glo ATP depletion luminescence.
Test [7] concerns the target Protein kinase 7 (PK7), Plasmodium falciparum 3D7 (PF3D7_0213400) (UniProt Q7YTF7). Briefly: inhibition of Plasmodium PK7 catalytic activity – biochemical, TCAMS antimalarial set, Kinase-Glo luminescence (AID 1159587). The note with it: recombinant PfPK7, Kinase-Glo ATP depletion luminescence.
Test [8] addresses Calcium-dependent protein kinase 4 (Plasmodium falciparum (isolate 3D7)) (UniProt Q8IBS5). Nature of the test: PfCDPK4 kinase inhibitors, biochemical, TCAMS library (AID 1159588; cut-off not given, nearly all actives have IC50 up to about 0.91 µM). The note with it: recombinant PfCDPK4, Kinase-Glo ATP depletion luminescence.

Chain of Protein kinase 7 (PK7), Plasmodium falciparum 3D7 (PF3D7_0213400) (Q7YTF7 1-343): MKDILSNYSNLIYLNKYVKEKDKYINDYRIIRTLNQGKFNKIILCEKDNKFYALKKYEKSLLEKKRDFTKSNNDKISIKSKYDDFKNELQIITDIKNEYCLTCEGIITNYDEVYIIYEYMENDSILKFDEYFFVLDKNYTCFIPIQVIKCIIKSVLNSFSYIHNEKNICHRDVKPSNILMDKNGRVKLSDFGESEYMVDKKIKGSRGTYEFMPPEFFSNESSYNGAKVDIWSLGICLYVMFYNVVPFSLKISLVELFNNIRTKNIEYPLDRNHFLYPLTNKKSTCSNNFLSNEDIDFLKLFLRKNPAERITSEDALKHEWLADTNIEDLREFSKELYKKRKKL
Chain of Calcium-dependent protein kinase 4 (Plasmodium falciparum (isolate 3D7)) (Q8IBS5 whole entry, looked up): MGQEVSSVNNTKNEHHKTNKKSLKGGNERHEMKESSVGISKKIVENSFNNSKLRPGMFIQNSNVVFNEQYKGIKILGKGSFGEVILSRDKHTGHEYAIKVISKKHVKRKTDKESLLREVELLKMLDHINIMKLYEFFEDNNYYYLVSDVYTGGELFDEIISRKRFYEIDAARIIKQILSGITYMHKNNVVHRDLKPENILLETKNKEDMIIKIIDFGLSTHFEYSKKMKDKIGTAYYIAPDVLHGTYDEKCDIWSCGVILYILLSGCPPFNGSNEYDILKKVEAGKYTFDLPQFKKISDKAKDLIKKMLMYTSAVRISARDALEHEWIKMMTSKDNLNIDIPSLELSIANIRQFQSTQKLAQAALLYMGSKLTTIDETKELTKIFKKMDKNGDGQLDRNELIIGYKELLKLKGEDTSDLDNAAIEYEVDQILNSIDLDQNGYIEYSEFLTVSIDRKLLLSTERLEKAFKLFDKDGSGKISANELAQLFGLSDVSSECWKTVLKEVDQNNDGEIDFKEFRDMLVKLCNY
Chain of L-lactate dehydrogenase (Plasmodium falciparum (isolate CDC / Honduras)) (Q27743 whole entry, looked up): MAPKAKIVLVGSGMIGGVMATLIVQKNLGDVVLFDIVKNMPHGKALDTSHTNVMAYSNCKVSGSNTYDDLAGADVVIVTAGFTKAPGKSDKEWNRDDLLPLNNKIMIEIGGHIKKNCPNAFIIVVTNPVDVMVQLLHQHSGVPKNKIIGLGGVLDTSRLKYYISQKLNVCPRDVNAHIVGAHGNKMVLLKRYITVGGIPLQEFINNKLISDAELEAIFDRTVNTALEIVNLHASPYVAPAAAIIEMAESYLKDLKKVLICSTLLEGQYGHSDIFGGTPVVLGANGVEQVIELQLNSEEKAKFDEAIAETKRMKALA
Chain of Calcium-dependent protein kinase 1 (Plasmodium falciparum (isolate 3D7)) (P62344 whole entry, looked up): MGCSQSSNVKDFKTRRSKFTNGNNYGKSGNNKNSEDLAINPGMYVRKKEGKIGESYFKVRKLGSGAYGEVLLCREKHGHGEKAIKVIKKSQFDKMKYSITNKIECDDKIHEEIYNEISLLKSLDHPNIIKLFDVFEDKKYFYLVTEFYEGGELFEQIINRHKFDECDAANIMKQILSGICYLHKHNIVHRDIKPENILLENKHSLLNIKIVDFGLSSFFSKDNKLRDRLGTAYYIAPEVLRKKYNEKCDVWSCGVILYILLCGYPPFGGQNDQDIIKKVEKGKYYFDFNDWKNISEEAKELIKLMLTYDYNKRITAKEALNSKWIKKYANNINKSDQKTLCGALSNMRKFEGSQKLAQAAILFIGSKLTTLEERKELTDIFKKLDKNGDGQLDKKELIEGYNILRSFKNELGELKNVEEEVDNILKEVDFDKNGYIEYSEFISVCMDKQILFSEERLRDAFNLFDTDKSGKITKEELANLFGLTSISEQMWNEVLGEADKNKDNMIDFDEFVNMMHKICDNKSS
Chain of Plasmodium falciparum protein kinase 6 (PK6, PF3D7_1337100) (Q8IDW1 1-305): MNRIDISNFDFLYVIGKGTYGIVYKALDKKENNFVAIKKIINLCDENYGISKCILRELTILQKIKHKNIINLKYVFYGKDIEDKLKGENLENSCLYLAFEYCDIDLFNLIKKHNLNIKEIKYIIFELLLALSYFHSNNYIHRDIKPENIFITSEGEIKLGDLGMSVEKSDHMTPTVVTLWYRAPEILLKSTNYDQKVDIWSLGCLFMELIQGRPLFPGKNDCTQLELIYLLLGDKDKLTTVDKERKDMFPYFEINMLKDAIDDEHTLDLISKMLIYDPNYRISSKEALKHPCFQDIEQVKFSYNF

By inhibition is commonly meant the change of the read-out against control, counted positive when it falls. In the case of `CCCCc1ccc(C(=O)Nc2ccc3nc(N4CCN(C)CC4)cc(C)c3c2)cc1`, the growth inhibition in test [1] was 21%; in test [4], 90% (active). Moreover, the inhibition in test [2] was 44%; in test [3], -6%. For the same molecule, the result in test [5], in test [6], in test [7] and in test [8] was inactive.
With `CN(C)CCNCc1cccc(-c2ccc3c(Nc4cc(O)c(Cl)cc4F)ccnc3c2)c1`, the growth inhibition in test [1] is 59% (active); in test [4], 99% (active). In addition, the inhibition in test [2] was 6%; in test [3], 3%. The outcome in test [5], in test [6], in test [7] and in test [8] was inactive.
For `COc1cccc(CN2CCN(C(c3ccccc3)c3ccccc3)CC2)c1O`, the growth inhibition in test [1] was 98% (active); in test [4], 99% (active). In addition, the inhibition was 6% in test [2] and 2% in test [3]. Besides, the result in test [5], in test [6], in test [7] and in test [8] was inactive.
With `O=C(NC1CC1)c1cnc(N2CCC(OCc3ccccc3)CC2)c(Cl)c1`, the growth inhibition was 71% (active) in test [1] and 90% (active) in test [4]. Besides, the figures for the inhibition in test [2] and in test [3] were -5% and -2%, respectively. In addition, the result in test [5], in test [6], in test [7] and in test [8] was inactive.
Take `CCCCCC(=O)N1CCOC(CCN2CCc3c(c4ccccc4n3C)C2)(c2ccc(Cl)c(Cl)c2)C1` (stereo not drawn): the growth inhibition was 80% (active) in test [1] and 95% (active) in test [4]. Also, the inhibition in test [2] was 24%; in test [3] it was 1%. Also, the result in test [5], in test [6], in test [7] and in test [8] was inactive.
Regarding `Cc1nc(-c2nc(NCc3ccc4c(c3)OCO4)ncc2-c2ccsc2)sc1C`, the growth inhibition in test [1] is 77% (active); in test [4], 97% (active). The inhibition in test [2] was 7%; in test [3], -6%. Besides, the outcome in test [5], in test [6], in test [7] and in test [8] was inactive.
Turning to `CN1CCN(c2ccnc3ccc(NC(=O)N(C)c4ccc(Cl)c(Cl)c4)cc23)CC1`, the values for the growth inhibition in test [1] and in test [4] were 85% (active) and 100% (active), respectively. Further, the inhibition in test [2] is 5%; in test [3], -3%. The result in test [5], in test [6], in test [7] and in test [8] was inactive.
For `COc1cccc(CCNCc2ccc(-c3cccc(CNC4CCCC4)c3)cc2)c1`, the results for the growth inhibition in test [1] and in test [4] were 45% and 101% (active), respectively. The results for the inhibition in test [2] and in test [3] were 14% and -4%, respectively. Also, the result in test [5], in test [6], in test [7] and in test [8] was inactive.
With `O=C(C=Cc1ccc(Cl)c(Cl)c1)NCCCCCN1CCC(CCCNC(=O)c2sc3ccccc3c2Cl)CC1`, the results for the growth inhibition in test [1] and in test [4] were 40% and 93% (active), respectively. For the same molecule, the inhibition is 99% (active) in test [2] and -5% in test [3]. Further, the result in test [5], in test [6], in test [7] and in test [8] was inactive.
As to `O=C1NC(c2ccc(N3CCCCCC3)cc2)Nc2ccccc21` (stereo not drawn), the growth inhibition in test [1] and in test [4] was 96% (active) in each case. The inhibition in test [2] was 19%; in test [3], 0%. The result in test [5], in test [6], in test [7] and in test [8] was inactive.
`CN1CCN(c2cc(NC(=O)Nc3ccc(-c4ccncc4)c(Cl)c3)ccc2Br)CC1`: the figures for the growth inhibition in test [1] and in test [4] were 99% (active) and 101% (active), respectively. Moreover, the inhibition is 23% in test [2] and 2% in test [3]. For the same molecule, the outcome in test [5], in test [6], in test [7] and in test [8] was inactive.
For the molecule `NC1CCCN(Cc2cccc(-c3ccc(-c4nc5ccccc5[nH]4)s3)c2)C1` (stereo not drawn), the results for the growth inhibition in test [1] and in test [4] were 88% (active) and 98% (active), respectively. For the same molecule, the inhibition in test [2] was 21%; in test [3] it was -2%. Further, the result in test [5], in test [6], in test [7] and in test [8] was inactive.
`O=C(C=Cc1ccc(Br)cc1)N1CCC(CCN2CCC(c3c[nH]c4ccccc34)CC2)CC1`: the growth inhibition in test [1] was 24%; in test [4] it was 98% (active). Moreover, the inhibition in test [2] is 47%; in test [3] it was 2%. The outcome in test [5], in test [6], in test [7] and in test [8] was inactive.
Regarding `CC(C)n1ncc2c(C(=O)N3CCCc4ccccc43)cc(-c3ccccc3)nc21`, the growth inhibition in test [1] was 82% (active); in test [4] it was 100% (active). In addition, the inhibition in test [2] was 5%; in test [3], 2%. Also, the result in test [5], in test [6], in test [7] and in test [8] was inactive.
In the case of `Clc1ccc(NC(=NCCCCCCCN=C(Nc2ccc(Cl)cc2)Nc2ccc(Cl)cc2)Nc2ccc(Cl)cc2)cc1`, the figures for the growth inhibition in test [1] and in test [4] were 99% (active) and 101% (active), respectively. Moreover, the inhibition was 100% (active) in test [2] and 0% in test [3]. In addition, the outcome in test [5], in test [6], in test [7] and in test [8] was inactive.
As for `N=C(N)c1cc(Br)cc(NC(=O)Nc2cc(Br)cc(C(=N)N)c2)c1`, the results for the growth inhibition in test [1] and in test [4] were 76% (active) and 93% (active), respectively. The inhibition in test [2] is 0%; in test [3] it was -4%. Further, the outcome in test [5], in test [6], in test [7] and in test [8] was inactive.
Take `c1ccc(-c2ccc3c(Nc4ccc5[nH]ncc5c4)ccnc3c2)nc1`: the growth inhibition in test [1] was 99% (active); in test [4], 100% (active). Moreover, the inhibition in test [2] was 99% (active); in test [3], 4%. Also, the result in test [5], in test [6], in test [7] and in test [8] was inactive.
Take `Nc1nccc2ccc(-c3ccc(OCc4ccccc4)cc3)cc12`: the growth inhibition in test [1] was 67% (active); in test [4], 101% (active). Moreover, the inhibition was 40% in test [2] and -8% in test [3]. Further, the outcome in test [5], in test [6], in test [7] and in test [8] was inactive.
For the molecule `O=[N+]([O-])c1ccc2nccnc2c1`, the growth inhibition was 0% in test [1] and 97% (active) in test [4]. For the same molecule, the results for the inhibition in test [2] and in test [3] were -2% and -1%, respectively. The outcome in test [5], in test [6], in test [7] and in test [8] was inactive.
Consider `C[C@H](Cc1ccc(OCCCCOc2ccc(C[C@@H](C)NC[C@H](O)c3cccc(Cl)c3)cc2)cc1)NC[C@H](O)c1cccc(Cl)c1`, for which the growth inhibition was 92% (active) in test [1] and 100% (active) in test [4]. The inhibition in test [2] is 68% (active); in test [3], 7%. In addition, the outcome in test [5], in test [6], in test [7] and in test [8] was inactive.
`CC(C)c1ccc(CN(C)CCCCNC(=O)c2ccc(NC(=O)c3ccc(Cl)cc3)cc2)cc1`: the growth inhibition in test [1] is 0%; in test [4] it was 92% (active). Besides, the inhibition in test [2] was 17%; in test [3], 0%. In addition, the result in test [5], in test [6], in test [7] and in test [8] was inactive.
